D2 ag-1 – agonists of human D2 dopamine receptor (beta-arrestin); AID 624465; actives 0.084% (n = 360,000); activation, % (no concentration beside the values); DiscoveRx PathHunter D2 beta-arrestin, luminescence, 90 min; 100% = 57 uM dopamine signal; in the data active means activation above about 40%; inconclusive means between about 15% and that limit
Target sequence (P14416 whole entry, looked up): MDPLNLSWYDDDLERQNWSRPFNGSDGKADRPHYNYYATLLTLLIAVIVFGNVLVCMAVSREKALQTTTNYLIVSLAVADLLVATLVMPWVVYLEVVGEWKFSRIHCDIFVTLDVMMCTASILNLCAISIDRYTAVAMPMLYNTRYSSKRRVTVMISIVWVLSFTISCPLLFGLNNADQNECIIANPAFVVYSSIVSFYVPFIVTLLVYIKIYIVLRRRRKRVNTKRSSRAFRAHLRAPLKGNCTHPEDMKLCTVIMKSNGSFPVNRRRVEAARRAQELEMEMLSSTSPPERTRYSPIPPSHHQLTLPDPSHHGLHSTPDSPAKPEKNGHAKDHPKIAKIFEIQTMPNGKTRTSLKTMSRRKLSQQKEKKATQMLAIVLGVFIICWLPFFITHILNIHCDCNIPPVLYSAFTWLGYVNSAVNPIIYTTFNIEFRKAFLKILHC
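DiscoveRx PathHunter D2 beta-arrestin cells (2,100/well) attached overnight, then compound-stimulated 90 min at 37 C in HBSS/10 mM HEPES/0.1% Tween-20 buffer; beta-galactosidase complementation read by luminescence after 1 h at ambient temperature. Dopamine 57 uM final (EC100) as control.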
D2 ag-2 – agonists of human D2 dopamine receptor. activation, % at 2 µM. actives 0.53% (n = 340,000). HEK293 T-REx D2 cells, calcium flux agonist mode. P14416. AID 485358;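 active means activation over 3 SD above normal in the single-dose calcium agonist read, cut at about 30% in these data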; further: 0% is about no effect
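HEK293 Trex D2 cells, tetracycline-induced, o/n 30 C 5% CO2; no-wash Ca dye, RT 30–90 min; 10-cycle baseline, 23 nl cpd added, kinetic Ca read 180 s; agonist hits = positive Ca response.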
D2 PAM-1 – potentiates the human D2 dopamine receptor allosterically | potentiation, % (no concentration beside the values) | actives 0.23% (n = 360,000) | DiscoveRx D2 beta-arrestin cells, luminescence, 90 min; 100% = 57 uM dopamine signal | P14416; in the data active means potentiation above about 50%; inconclusive means mostly about 30% to 49%
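PathHunter beta-arrestin assay in DiscoveRx D2 cells. Compounds were added with an EC20 of dopamine (50 nM final) for 90 min at 37 deg C. Luminescence was read 1 h after detection reagent, with 57 uM dopamine as the EC100 control.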
D2 PAM-2 – positive allosteric modulators of human D2 dopamine receptor; HEK293 T-REx D2, calcium flux, EC20 dopamine potentiation; potentiation, % at 10 µM; actives 0.34% (n = 340,000);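 active means potentiation over 3 SD above the plate norm, cut at about 30% in these data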; further: 0% is about no effect
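Tetracycline-induced Hek293 Trex D2 cells, force-coupled to calcium, loaded with no-wash calcium dye. Compound added with 180 s kinetic read for agonism, then EC20 dopamine and a further 180 s read for potentiation.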
D2 antag – antagonizes the human D2 dopamine receptor; P14416; HEK293 TREx D2 cells, calcium flux, dopamine EC80; inhibition, % at 10 µM; actives 2% (n = 340,000); AID 485344; in the data active means inhibition above about 30%; inactive means below that, where a call was filed; further: 0% is about no effect
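Tetracycline-induced HEK293 T-REx cells expressing D2 force-coupled to calcium signalling were dye-loaded, exposed to compound for 180 s, then challenged with an EC80 of dopamine; calcium flux was followed kinetically for a further 180 s.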
D3 ag – confirmation of human D3 dopamine receptor agonists, beta-arrestin; AID 720506; Potency, µM (titrated, usually from 76.9 µM), inactives show top-dose activation, hits mostly activators; actives 4% (n = 2,300); shares compounds with D2 ag-2; DiscoveRx D3 beta-arrestin cells, luminescence, 90 min;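 further: potency means the concentration at half of the fitted maximal effect; 100% = dopamine control response; nearly all actives have a fitted effect of over 70% in size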
D2 ag-3 – D2 receptor agonism, beta-arrestin counterscreen; AID 720507; DiscoveRx PathHunter D2 beta-arrestin, luminescence, 90 min; response scale: percent relative to full dopamine signal; shares compounds with D2 ag-2; actives 5.9% (n = 2,300); Potency, µM (doses to about 76.9 µM), for inactives: at the highest dose activation, actives largely listed as activators; further: potency means the concentration at half of the fitted maximal effect; % of control where 0% means no effect; nearly all actives have a fitted effect of over 70% in size
* = called active by the depositor; ? = inconclusive; . = no result shown. Rows were chosen to be rich in hits. Some 2.4% of all compounds tested hit in one or more screens of this group. Unless noted, the call rests on the fitted dose curve; in most records, active means well fitted activation curve with a large enough effect; inconclusive means small, poorly fitted or top-dose-only effect; inactive means flat fitted curve, though single readings scatter.

SMILES | D2 ag-1 | D2 ag-2 | D2 PAM-1 | D2 PAM-2 | D2 antag | D3 ag | D2 ag-3
COC(=O)c1[nH]c2cccc(OC)c2c1NC(=O)CCN1CCN(c2ccccc2OC)CC1 | 4 | 53* | -13 | -20 | 83* | -8% | 20%
CCOc1cc(C)c(Cl)cc1S(=O)(=O)NCCOC | -1 | 59* | -4 | -18 | 32* | -8% | -3%
C/C(O)=c1/ccc2cccc3nc(C)nc1c23 | 6 | 7 | 26 | 5 | -2 | ? | 21%
CC(=O)c1cccc(CN2CCCC(N3CCN(c4ccccc4F)CC3)C2)c1 (centres undefined) | 12 | . | -1 | -28 | . | 8% | ?
CCn1cc(C(=O)NCC(=O)OC)c2cc(OC)c(OC)cc2c1=O | -1 | 0 | 9 | -1 | 2 | . | .
Cn1c(CCN2CCN(c3ccccn3)CC2)nc2cc(NC(=O)COc3ccc([N+](=O)[O-])cc3)ccc21 | 2 | 82* | 3 | -14 | 31* | 15% | 18%
ClN=C1C=CC=CC1=NCl | 5 | . | 14 | . | . | . | .
O=C1CCCN1CCCNc1nc(NCc2cccs2)nc2ccsc12 | -4 | . | -16 | . | . | . | .
CCCNC(=O)C(Cc1ccc(Cl)cc1)NC(=O)c1ccc(-c2ccccc2)cc1 (centres undefined) | 0 | 0 | 1 | -2 | -2 | . | .
COc1ccc(S(=O)(=O)N2CCCCC2c2cc(C(=O)Nc3ccc(OC)cc3C)no2)cc1 (centres undefined) | -4 | . | 8 | . | . | . | .
Cc1cnc(C(=O)N2CCCC(N3CCN(c4cccc(C(F)(F)F)c4)CC3)C2)cn1 (centres undefined) | 4 | 26 | -7 | -16 | -4 | -4% | 9%
CC(OC(=O)Cc1ccc(Cl)cc1)C(=O)NC1CCCCC1C (centres undefined) | 1 | 0 | 1 | 1 | -3 | 0% | -3%
CS(=O)(=O)N1CCc2cc(C(=O)N3CCCCC3)ccc21 | 2 | 0 | -4 | -5 | 4 | . | .
O=C(NCCN1CCN(c2cccc(Cl)c2)CC1)c1ccc(CSc2nc3ccncc3[nH]2)cc1 | 9 | 46* | -13 | -14 | 86* | 22µM* | ?
COC(=O)C1=C(C)Nc2nnnn2C1c1cccnc1 (centres undefined) | -2 | . | -3 | . | . | . | .
COc1ccc(Oc2ncc(CN3CCN(c4ccccc4)CC3)s2)cc1 | 42* | 72* | 27 | -27 | 76* | ? | 5.6µM*
COc1cccc(-c2cc(C(F)(F)F)n3nc(C)c(-c4ccccc4)c3n2)c1 | . | 0 | . | 8 | . | . | .
CCN(CC)S(=O)(=O)c1ccc2c(c1)c(=O)c(C(=O)N(C)Cc1ccccc1)cn2C | . | 0 | . | 7 | . | . | .
CCOC(=O)N1CCC(N2CCCC(C(=O)c3ccccc3OC)C2)CC1 (centres undefined) | ? | 74* | 10 | -15 | 70* | -2% | ?
O=C(C1CCCN(S(=O)(=O)c2cccc3cccnc23)C1)N1CCN(c2ccccc2F)CC1 (centres undefined) | 0 | 27 | 2 | -11 | 37* | -6% | ?
CCc1ccc2c(CC(=O)NNC(=O)c3ccncc3)coc2c1 | 5 | 0 | 2 | -5 | -4 | -2% | -5%
CCOC(=O)c1cc(-c2ccc(OC)cc2)n(CCC(=O)Nc2cccc(C(C)=O)c2)c1C | . | 0 | . | 1 | . | . | .
CC(=O)Nc1cc(-c2ccncc2)cn2c(-c3ccccc3)cnc12 | 3 | . | 3 | . | . | . | .
COc1cccc(OCC(O)CN2CCN(c3ccccc3)CC2)c1 (centres undefined) | ? | 79* | 0 | -24 | 83* | ? | ?
CC1(C)NC(=O)N(CC(=O)N2CCN(S(=O)(=O)c3cc(Cl)ccc3Cl)CC2)C1=O | -2 | . | 2 | 7 | . | -9% | -3%
SMILES | D2 ag-1 | D2 ag-2 | D2 PAM-1 | D2 PAM-2 | D2 antag | D3 ag | D2 ag-3
CC/C(=N\NC(=O)c1cc(C2CC2)[nH]n1)c1ccccc1 | 4 | 0 | 0 | 6 | -2 | . | .
COC(=O)C1CCN(Cc2ccc(C)cc2)CC1 | ? | 75* | 15 | -23 | 69* | 3% | ?
CCN(CC(=O)Nc1cc(Cl)ccc1C)C(=O)C1CC(=O)N(Cc2ccccc2)C1 (centres undefined) | 3 | 0 | -13 | -25 | 7 | . | .
Nc1c(C(=O)CSc2n[nH]c(-c3ccccc3)n2)c(=O)[nH]c(=O)n1C1CC1 | ? | 66* | 10 | -27 | -8 | 3% | 15%
Cn1cc(CN2CCC(C(=O)Nc3ccc(Oc4ccccc4F)cc3)CC2)cn1 | 7 | 2 | -25 | 5 | 3 | . | .
CCOC(=O)C1CCN(C(=O)Cn2nc(C)n3c(cc4c(OC)cccc43)c2=O)CC1 | . | . | . | -16 | . | . | .
O=S(=O)(NCCc1csc(-c2cccnc2)n1)c1cc(F)ccc1F | 2 | -1 | -6 | 1 | 39* | 1% | 2%
O=C(CN1CCN(c2ccccc2F)CC1)Nc1ccccc1F | 1 | 22 | -35 | -22 | -1 | -9% | 0%
COc1ccc(OC)c(CNc2ncnc3c2nc2n3CCCC2)c1 | . | -1 | . | 0 | . | . | .
COc1ccc(N2CCN(CCCn3c(=S)[nH]c4ncccc4c3=O)CC2)cc1 | 1 | 0 | -31 | 8 | 2 | . | .
CC(=O)c1cccc(Nc2ncnc3c2cnn3-c2cccc(Cl)c2)c1 | . | 0 | . | 12 | . | . | .
OC(c1cccc(Cl)c1)c1nc(-c2ccoc2)cs1 (centres undefined) | -6 | . | -12 | . | . | . | .
O=[N+]([O-])c1cc(/C=N/N/C(=N/c2ccccn2)c2ccccn2)ccc1O | -2 | 29 | -23 | -9 | -6 | -25% | -13%
COc1cc2[nH]c3c(=O)n4c(nc3c2cc1OC)SCCC4 | 0 | 1 | 14 | 7 | 6 | 7% | -3%
CCCCN1CC(=O)N2[C@H]3c4ccc(OC)cc4OC[C@@H]3[C@H](C(=O)OCC)[C@]2(C)C1=O | 1 | -1 | -1 | 3 | -15 | -2% | -1%
CCn1c(N2CCN(S(=O)(=O)c3ccccc3)CC2)nc2ccccc21 | ? | -1 | -1 | 19 | 20 | ? | 19%
N/C(Cc1ccc([N+](=O)[O-])cc1)=N\OC(=O)c1ccccc1F | ? | 1 | 153* | 10 | -9 | . | .
O=C(CSc1nnc(-c2ccccc2)c(-c2ccccc2)n1)NCCc1ccccc1 | . | 0 | . | 12 | . | . | .
COc1cc(C)c(CN2CCC(Cc3ccccc3)CC2)cc1C | -5 | . | -7 | -19 | . | . | .

Screening results as filed in PubChem BioAssay.
